About 320 (3.2%) of roughly 10,000 compounds were called active. Only a selection was taken, and actives are over-represented in it overall. Unmarked numbers belong to inactive results. No stated cut-off is given here; in the data, active means CPE inhibition mostly above about 9.1% (no sharp cut-off); inactive means mostly below about 7.2%.

This assay can be described thus: Dengue virus cytopathic effect inhibitors, cell-based, CPE readout, HTS (AID 540333). The conditions noted are these: Dengue virus CPE inhibition in host cells, at 20 µM; stronger effect = higher value. Background: Damage to the host cells serves as the signal in cytopathic effect assays.
As to `CC(C)=NOC(=O)c1ccc(-c2ccccc2)cc1`, the CPE inhibition was 0.26%. The value for `CCOc1ccc2c(c1)c(N=NC(=N)N)c(O)n2C` was 0.04%; that for `CCn1c(SCC(=O)Nc2ncc(C(F)(F)F)cc2Cl)nnc1-c1cccc(C)c1` was 0.415%. The value for `O=C(COC(=O)CNS(=O)(=O)c1cccc(Br)c1)Nc1ccccc1Sc1ccccc1` was “inactive”; that for `Cc1ccc(NP(=O)(c2ccc(N(C)C)cc2NC(=O)c2cccs2)N2CCOCC2)cc1Cl` (centres undefined) was 28.7% (active); that for `COC(=O)c1ccccc1NC(=S)N(Cc1ccc2c(c1)OCO2)Cc1cc2cc(OC)ccc2[nH]c1=O` was 3.25%. The value for `CC(C)[C@H](NC(=O)c1ccccc1)C(=O)OCC(=O)N1CCCCCC1` was 1.74%. Turning to `Cc1ccc(C(=O)NN2C(=O)C3C4c5ccccc5C(c5ccccc54)C3C2=O)cc1` (centres undefined), the CPE inhibition is 1.93%. With `O=C(CNc1cc(S(=O)(=O)N2CCCC2)ccc1OCC(F)(F)F)Nc1cccc(C(F)(F)F)c1` the figure was 15.3% (active); with `O=C(CSc1nnc(CNC(=O)C23CC4CC(CC(C4)C2)C3)n1-c1ccc(F)cc1)Nc1ccc(F)cc1`, 3.73%; with `Cn1cnc(C(=O)N2CCN(C(=O)OC(C)(C)C)CC2)c1C(=O)N1CCN(C(=O)OC(C)(C)C)CC1`, 1.25%.

Turning to `CN(c1ccccc1)S(=O)(=O)c1ccc(Cl)c(C(=O)NCCc2c[nH]c3ccccc23)c1`, the CPE inhibition was 2.39%. The value for `COc1ccc(/C=N/OCC(=O)NC(c2ccccc2)c2ccccc2)cc1OC` was 7.42%; that for `CCCCNc1c(-c2ccc(-c3cccc(Cl)c3)cc2)nc2ccc(Cl)cn12` was 9.97% (active). With `O=C(Nc1nc(-c2cccs2)cs1)C1=COCCO1`, the CPE inhibition result is “inactive”.

With `COc1cccc(/C=C(/C#N)c2ccc(F)cc2)c1OCc1cccc(C(=O)O)c1`, the CPE inhibition entry was “inactive”.

As for `Cc1ccc(-n2c(SCC(N)=O)nc(O)cc2=O)cc1`, the CPE inhibition was 1.35%. The value for `Cc1cc(C)nc(NC(=NCCc2c[nH]c3ccccc23)NC(=O)Nc2ccc(Cl)c(Cl)c2)n1` was 7.48%; that for `Cc1c(C)c2ccc(OS(C)(=O)=O)cc2oc1=O` was 0.305%; that for `CCOP(=O)(OCC)C(NC(=O)Nc1ccc(Cl)cc1)c1ccccc1` (centres undefined) was 0.17%.

For `CCCCNC(=O)CCCCC(=O)N/N=C/c1cccc(Cl)c1`, the CPE inhibition was 0.96%. With `COc1ccc(/C=C(\C#N)C(=O)OCC(=O)Nc2c(C)cccc2C)cc1`, the CPE inhibition result was “inactive”.

Consider `Cc1ccc(Nc2ccc(C(=O)NCCc3ccccc3)cn2)cc1`, for which the CPE inhibition was 0.525%. The value for `O=C(/C=C/c1ccc(Cl)cc1Cl)N(Cc1ccc(Cl)cc1)C1CCS(=O)(=O)C1` (centres undefined) was 29.6% (active); that for `O=C(CSc1nnc(SCc2cccc3ccccc23)s1)N/N=C/c1c[nH]c2ccccc12` was 23.8% (active). With `COc1ccccc1-c1nnc(NC(=O)C2=COCCO2)o1` the figure was 0.3%; with `O=[N+]([O-])c1ccc2nc(-c3ccccc3)cc(-c3ccccc3)c2c1`, 1.14%.

Regarding `CCCCn1c(-c2ccco2)n[nH]c1=S`, the CPE inhibition is 1.02%. In the case of `CC(NC(=O)/C=C/c1cnc2ccccc2n1)C12CC3CC(CC(C3)C1)C2` (centres undefined), the CPE inhibition is 12.8% (active). The value for `S=C(Nc1ccc(OCc2ccccc2)cc1)Nc1cccc(Cl)c1Cl` was 0.45%; that for `O=C(NCCCN1CCOCC1)c1onc(CSc2ccc(F)c(F)c2)c1C(=O)NCCCN1CCOCC1` was “inactive”; that for `O=C(CSc1ccccc1)Nc1cc(Cl)ccc1Oc1ccccc1` was 3.48%. For `CN(Cc1cccc(Cl)c1Cl)C(=O)c1ccc(NC(=O)CC#N)cc1`, the CPE inhibition result is “inactive”. For `O=C1CN(C(=O)CSc2nnc(Nc3ccccc3)s2)c2ccccc2N1`, the CPE inhibition result is “inactive”.

As for `O=C(Nc1ccccc1)c1ccc(NCCc2ccccc2)c([N+](=O)[O-])c1`, the CPE inhibition is 13.8% (active). In the case of `CN1CCN(C(=O)c2cnn3c(C(F)(F)F)cc(-c4cccs4)nc23)CC1`, the CPE inhibition result is “inactive”. With `Cc1cc(C)cc(-n2c(C)cc(/C=C3\C(=N)N4N=C(CC(C)C)SC4=NC3=O)c2C)c1` the figure was 15.1% (active); with `Cc1ccc(C(=O)c2ccccc2C(=O)OCC(=O)NCCc2ccc(Cl)cc2Cl)cc1`, 22.8% (active).

In the case of `O=C(c1ccc(COc2ccc(Cl)cc2)o1)N1N=C(C(F)F)CC1(O)C(F)F` (centres undefined), the CPE inhibition was 3%. With `COCCNC(=O)c1onc(CSc2cccc(OC)c2)c1C(=O)NCCOC` the figure was 0.425%; with `N#C/C(=C\c1ccc(OC(=O)c2ccc(Br)s2)cc1)c1nc2ccccc2[nH]1`, 8.02%. With `O=C(CN1CCOCC1)NN=C1CCCCCCCCCCC1` the entry was “inactive”; with `CCOC(=O)C1=C(C)NC(=S)NC1/C=C/c1ccccc1` (centres undefined), “inactive”.

Consider `O=C1CN(C(=O)CSc2nnc3ccccn23)c2ccccc2N1`, for which the CPE inhibition was 0.845%.

As to `COc1cccc(NC(=O)CN(C)C(=O)COc2ccc3ccccc3c2)c1`, the CPE inhibition was 0.135%. With `C[C@H](NS(=O)(=O)c1ccc(Cl)cc1)C(=O)OCC(=O)NC(=O)Nc1ccc2c(c1)OCCO2`, the CPE inhibition is 0.475%.

For the molecule `C/C(=N\NC(=O)c1cccc(S(=O)(=O)Nc2ccccc2Cl)c1)c1ccco1`, the CPE inhibition result is “inactive”.

`CC(C)(C)c1ccc(S(=O)(=O)N2CCSC2)cc1`: the CPE inhibition is 0.03%. The value for `CCOC(=O)C1=C(Nc2ccccc2)CC(C)(O)C(C(=O)OCC)C1c1ccccc1` (centres undefined) was 0.14%; that for `CCNC(=S)Nc1cc(Cl)ccc1Oc1ccccc1` was 1.55%.

As for `FC(F)Oc1ccc(NC(=S)NCc2ccccc2)cc1`, the CPE inhibition result is “inactive”. On to `CN(C)S(=O)(=O)c1cccc(NC(=O)CCSc2ccc(Cl)cc2)c1`, for which the CPE inhibition result was “inactive”.

Consider `CCc1nnc(N2C(=O)c3ccc(Oc4ccc([N+](=O)[O-])cc4)cc3C2=O)s1`, for which the CPE inhibition is 0.2%. The value for `Cc1ccccc1Nc1nc(N)nc(COC(=O)c2ccc(O)cc2)n1` was “inactive”.

The values above are taken from PubChem BioAssay AID540333 (Southern Research Specialized Biocontainment Screening …, 2011).
